Assay: HepG2 cell viability effects, profiling panel, calcein-AM fluorescence, 48 h, basal (AID 1164); further: test concentration not given here
Settings: higher = more signal
Molecule [N-]=[N+]=NCc1ccccc1[C@@H]1OC(c2ccc(OCCCO)cc2)=N[C@]1(CCS(=O)(=O)c1ccccc1)C(=O)O has a z-score of 1.05. Work on CC1CC/C=C\[C@H]2OC34C=CCN(c5ccc(Cl)cc5)C(=O)[C@H]3N(C(C)CO)C(=O)[C@]4(C)C2C(=O)O1 (stereo not given in full) yielded a z-score of 1.24. In the case of C=CC[C@]1(C(=O)N2CCCCC2)N=C(c2ccc(OCCCO)cc2)O[C@H]1c1ccccc1CN=[N+]=[N-], the z-score was 0.61. Molecule COc1ccc([Si](C)(C)[C@H]2[C@H](CC(=O)N3CCC[C@H]3CO)O[C@@]3(C(=O)N(Cc4ccc(N5CCOC5=O)cc4)c4ccccc43)[C@@H]2C)cc1 has a z-score of -0.557. Molecule Cc1cc(C)c(C(O)C2C=CC3C(=O)N(c4ccccc4)C(=O)C3N2Nc2ccccc2F)c(C)c1 (stereo not given) has a z-score of -0.631. CC[C@@H]1O[Si](C(C)C)(C(C)C)c2c1cc(-c1cc(C)c(OC)c(C)c1)nc2-c1ccc(Oc2ccccc2)cc1 gave a z-score of -0.601. With O[C@@H](Cc1ccccc1)[C@@H](/C=C/C1CC1)N(CC#Cc1ccccc1)Cc1ccccc1Br the z-score was -0.258. In the case of COC(=O)C/C=C/C[C@]1(O)C(=O)N(C)c2ccccc21, the z-score was 1.39. C=CC[C@@]1(C(=O)NCCCOC)N=C(c2ccc(OCCCO)cc2)O[C@@H]1c1ccccc1N=[N+]=[N-] showed a z-score of -0.465. COC(=O)[C@@H]1N=C(c2ccc(OCCCO)cc2)O[C@@H]1C showed a z-score of 0.958. For CCCC=C(CCC)[C@@H](NC(=O)c1cccs1)c1ccc(C(=O)OC)cc1, the z-score was -0.125. Work on COc1cc(NN2C(C(O)c3cc(OC)c(OC)c(OC)c3)C=CC3C(=O)N(C)C(=O)C32)cc(OC)c1OC (stereo not given) yielded a z-score of -0.122. For COc1cc(OC)c(C(O)C2C=CC3C(=O)N(Cc4ccccc4)C(=O)C3N2n2cnnc2)cc1Br (stereo not given), the z-score was -0.161. Molecule C=CCC(OC(C)=O)[C@@H]1[C@@H](N(Cc2cc3ccccc3o2)C(=O)Cc2ccc(F)cc2)c2cc(OCCCO)ccc2N1C(=O)Cc1ccc2ccccc2c1 (stereo not given in full) has a z-score of 0.766. COc1ccc(CCNC(=O)[C@@H]2c3ccccc3C(=O)N(C3CCCCC3)[C@H]2c2ccc(CO)cc2)cc1 showed a z-score of 0.383. Molecule C[N+](C)(C)CCCC[C@@H]1NC(=O)[C@@H]2C[C@H](C(=O)NCCCCCCN)[C@H](c3cccc(OCCO)c3)N2C1=O has a z-score of 0.649. O=C1C2C=CC(C(O)C3CC=CCC3)N(Nc3ccccc3)C2C(=O)N1c1ccccc1 (stereo not given) showed a z-score of -1.2. O=C1C2C=CC(C(O)c3ccco3)N(Nc3ccccc3F)C2C(=O)N1c1ccccc1 (stereo not given) gave a z-score of -0.0718. Work on COC(=O)c1c(CC[C@@H](CO)NC(=O)N2CCC[C@H]2Cn2cc(C3(O)CCCCC3)nn2)oc(C(C)=O)c1C(=O)OC yielded a z-score of -0.513. With C=C(/C(=C/C[C@H](OC(=O)c1ccncc1)c1ccc(CO)o1)c1cnc2ccccc2c1)C(C)C the z-score was -0.181. Work on COCC(=C=CC[C@H](O)c1ccccc1OCCO)C[C@H](O)c1ccccn1 yielded a z-score of 0.781. Work on CC(C)c1ccc(NN2C(C(O)c3ccc(F)cc3)C=CC3C(=O)N(c4ccccc4)C(=O)C32)cc1 (stereo not given) yielded a z-score of 0.747. Molecule CO[C@H]1O[C@H](CO)[C@@H](OC(=O)Nc2ccc3c(c2)OCO3)[C@H](OC(=O)Nc2ccc3c(c2)OCO3)[C@@H]1OC(=O)Nc1ccc2c(c1)OCO2 has a z-score of -0.797. CCCNC(=O)[C@@H]1c2ccccc2C(=O)N(Cc2ccc(OC(F)(F)F)cc2)[C@H]1c1ccc(CO)cc1 showed a z-score of 2.08. In the case of CCOC(=O)C[C@H]1[C@H](OC(=O)c2cc3ccccc3oc2=O)[C@@H](NC(=O)c2ccccc2)c2cc(OCCCO)ccc2N1C(=O)c1ccccc1, the z-score was -0.521. CCCNC(=O)[C@@]1(C)c2ccccc2C(=O)N(c2ccc(C)cn2)[C@H]1c1ccc(CO)cc1 gave a z-score of -0.146. CC(C)C(O)C1C=CC2C(=O)N(c3ccccc3)C(=O)C2N1Nc1ccccc1 (stereo not given) gave a z-score of -0.917. CCCCC(CC)C(O)C1C=CC2C(=O)N(c3ccccc3)C(=O)C2N1Nc1ccc(C#N)cc1 (stereo not given) showed a z-score of 2.34. Work on COc1ccc(CCNC(=O)[C@@]2(Cc3ccccc3I)c3ccccc3C(=O)N(C3CCCCC3)[C@H]2c2ccc(CO)cc2)cc1 yielded a z-score of -0.449. [N-]=[N+]=Nc1ccccc1C[C@@]1(C(N)=O)N=C(c2ccc(OCCCO)cc2)O[C@@H]1c1ccccc1N=[N+]=[N-] showed a z-score of -0.727. Molecule C=CCN1C(=O)[C@]2(CCS(=O)(=O)c3ccccc3)N=C(c3ccc(OCCCO)cc3)O[C@@H]2c2ccccc21 has a z-score of 0.504. Work on NC(=O)NCC#Cc1ccc2c(c1)[C@]1(C(=O)N2)[C@H](c2ccccc2OCCO)N2[C@H](c3ccccc3)[C@H](c3ccccc3)OC(=O)[C@H]2[C@@H]1C(=O)O yielded a z-score of -1.06. NCCCCCNC(=O)[C@H]1C[C@H]2C(=O)N3CCC[C@H]3C(=O)N2[C@H]1c1cccc(OCCO)c1 showed a z-score of -0.816. COc1ccc([Si](C)(C)[C@@H]2[C@@H](CCO)O[C@]3(C(=O)N(Cc4cccc(NC(=O)[C@H](C)O)c4)c4ccccc43)[C@H]2C)cc1 gave a z-score of -4.53. CCCCN1CC=CC23O[C@@H]4/C=C\CCCOC(=O)C4[C@H]2C(=O)N(CCO)[C@@H]3C1=O (stereo not given in full) gave a z-score of -0.0509.

Source: PubChem BioAssay
